Assay results as given in PubChem BioAssay AID2073 (Sanford-Burnham Center for Chemical Genomics, 2009).
Out of some 290,000 compounds screened, about 570 (0.2%) were called active. Another 1% or so got no clear call; they are omitted. Rule as the data show it: active = inhibition mostly above about 51% (no sharp cut-off); inconclusive = no clear call, values can overlap the other calls; inactive = mostly below about 53%. This excerpt belongs to a sample that is enriched for actives.

Molecular target: Voltage-dependent N-type calcium channel subunit alpha-1B (Homo sapiens) (UniProt Q00975)
Sequence (Q00975 whole entry, looked up): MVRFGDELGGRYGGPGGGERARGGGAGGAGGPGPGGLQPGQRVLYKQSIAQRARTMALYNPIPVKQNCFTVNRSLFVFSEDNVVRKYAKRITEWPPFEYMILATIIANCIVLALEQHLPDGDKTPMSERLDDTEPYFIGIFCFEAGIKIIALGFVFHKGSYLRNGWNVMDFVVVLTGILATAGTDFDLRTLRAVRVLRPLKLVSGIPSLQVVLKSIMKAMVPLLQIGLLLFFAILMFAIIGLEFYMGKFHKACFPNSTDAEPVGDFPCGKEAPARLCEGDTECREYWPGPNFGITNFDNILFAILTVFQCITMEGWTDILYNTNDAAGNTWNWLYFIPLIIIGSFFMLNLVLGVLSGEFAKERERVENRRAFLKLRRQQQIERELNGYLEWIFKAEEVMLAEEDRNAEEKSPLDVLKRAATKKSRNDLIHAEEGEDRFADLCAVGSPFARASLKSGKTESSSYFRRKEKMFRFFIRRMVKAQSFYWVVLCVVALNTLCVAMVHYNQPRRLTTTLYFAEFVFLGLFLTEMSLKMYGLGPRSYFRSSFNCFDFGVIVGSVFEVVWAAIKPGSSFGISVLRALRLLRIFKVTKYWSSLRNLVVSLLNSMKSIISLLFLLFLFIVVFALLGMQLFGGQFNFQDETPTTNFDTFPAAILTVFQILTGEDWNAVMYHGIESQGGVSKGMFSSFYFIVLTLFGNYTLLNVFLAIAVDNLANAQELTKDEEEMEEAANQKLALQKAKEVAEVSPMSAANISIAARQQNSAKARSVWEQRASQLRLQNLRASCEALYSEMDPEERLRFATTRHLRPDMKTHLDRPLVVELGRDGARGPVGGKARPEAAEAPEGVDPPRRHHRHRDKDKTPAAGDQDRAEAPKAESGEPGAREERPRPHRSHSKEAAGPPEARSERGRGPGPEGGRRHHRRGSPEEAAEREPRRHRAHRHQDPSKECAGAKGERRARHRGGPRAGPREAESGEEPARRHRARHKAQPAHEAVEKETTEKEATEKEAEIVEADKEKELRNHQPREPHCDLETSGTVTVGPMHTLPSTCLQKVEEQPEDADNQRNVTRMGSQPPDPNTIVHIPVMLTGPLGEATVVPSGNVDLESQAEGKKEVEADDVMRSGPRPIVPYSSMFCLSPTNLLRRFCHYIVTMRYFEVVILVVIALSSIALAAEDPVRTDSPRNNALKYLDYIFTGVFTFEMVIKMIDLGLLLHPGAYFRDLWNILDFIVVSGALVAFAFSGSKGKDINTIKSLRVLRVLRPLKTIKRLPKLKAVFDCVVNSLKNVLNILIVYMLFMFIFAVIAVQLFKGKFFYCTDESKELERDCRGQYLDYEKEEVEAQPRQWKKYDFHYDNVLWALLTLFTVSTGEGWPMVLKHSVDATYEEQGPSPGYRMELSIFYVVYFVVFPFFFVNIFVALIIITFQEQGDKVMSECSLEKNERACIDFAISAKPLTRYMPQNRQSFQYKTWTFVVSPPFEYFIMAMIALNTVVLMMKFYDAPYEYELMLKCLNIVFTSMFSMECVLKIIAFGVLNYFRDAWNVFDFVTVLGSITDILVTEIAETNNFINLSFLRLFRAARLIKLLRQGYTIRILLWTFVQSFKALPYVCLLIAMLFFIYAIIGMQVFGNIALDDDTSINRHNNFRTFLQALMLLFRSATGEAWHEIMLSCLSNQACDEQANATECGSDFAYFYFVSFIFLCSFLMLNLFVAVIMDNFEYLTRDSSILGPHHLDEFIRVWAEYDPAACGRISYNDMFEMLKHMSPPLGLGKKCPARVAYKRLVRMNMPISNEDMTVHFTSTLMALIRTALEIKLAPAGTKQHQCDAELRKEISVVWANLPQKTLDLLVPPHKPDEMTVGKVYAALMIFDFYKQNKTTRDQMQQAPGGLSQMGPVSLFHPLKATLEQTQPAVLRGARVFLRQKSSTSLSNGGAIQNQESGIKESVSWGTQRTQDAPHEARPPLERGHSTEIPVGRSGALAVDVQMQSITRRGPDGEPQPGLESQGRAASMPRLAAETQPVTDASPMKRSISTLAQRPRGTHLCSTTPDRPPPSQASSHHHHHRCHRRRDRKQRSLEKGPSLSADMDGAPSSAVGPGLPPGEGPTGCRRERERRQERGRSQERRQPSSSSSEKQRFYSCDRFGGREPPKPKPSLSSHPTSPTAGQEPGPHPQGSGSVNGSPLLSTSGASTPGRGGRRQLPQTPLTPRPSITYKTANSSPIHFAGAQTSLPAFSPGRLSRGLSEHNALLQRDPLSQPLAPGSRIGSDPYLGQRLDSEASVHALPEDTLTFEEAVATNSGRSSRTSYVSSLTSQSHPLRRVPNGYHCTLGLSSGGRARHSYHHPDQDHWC
Assay: inhibitors of Mint1-CaV2.2 protein interaction, biochemical, HTRF (AID 2073)
Details: at 20 µM, stronger effect = higher value
[1] = measured here: average of repeat tests

| SMILES | inhibition | inhibition [1] [%] |
| --- | --- | --- |
| O=C(c1ccco1)C(O)c1ccco1 (stereo not given) | 16.7% (inactive) | – |
| Cc1cccc(/C=N/NC(=O)NC2CCCCC2)c1 | -3.7% (inactive) | – |
| COc1ccc(CCNCC(=O)Nc2c(C)cc(C)cc2C)cc1OC | -6.8% (inactive) | – |
| CN(c1ccccc1)c1ccc(/C=C(\CCC(=O)O)c2nc3ccccc3s2)cc1[N+](=O)[O-] | 54.7% (active) | – |
| CN(C(=S)Nc1ccc(Oc2ccccc2)cc1)c1ccc(O)cc1 | 11% (inactive) | – |
| COc1cc(/C=C2\SC(N)=NC2=O)ccc1OCC(=O)Nc1ccc(C)cc1 | 61.4% (active) | – |
| CC(C)CC(=O)Nc1nnc(SCC(=O)NCc2ccc3c(c2)OCO3)s1 | 6% (inactive) | – |
| CC(=O)Nc1ccc2c(c1)nc1n2CCN(C2CCCCC2)C1 | 30.1% (inactive) | – |
| CCOC(=O)c1cc2c(=O)n3ccccc3nc2n(Cc2ccco2)c1=NC(=O)c1ccccc1OC | 10.2% (inactive) | – |
| CCOC(=O)c1sc2nc3c(SCC(=O)O)cc(C(=O)c4cc(F)ccc4O)cn3c(=O)c2c1C | 18.6% (inactive) | – |
| Cc1ccc(-n2nnnc2SCc2nc3sc(C)c(C)c3c(=O)[nH]2)cc1 | 12% (inactive) | – |
| O=C(NNc1nc(-c2ccccc2)cs1)c1ccc(F)cc1 | 60% (inactive) | -6.1 |
| Cc1cc(C)c2nc(-c3cccnc3)cc(C(=O)Nc3ccc(S(=O)(=O)Nc4onc(C)c4C)cc3)c2c1 | 31.4% (inactive) | – |
| Oc1ccccc1Cn1nnc2ccccc21 | 7.1% (inactive) | – |
| Fc1ccc(Nc2nc3ccccc3s2)cc1 | 3.5% (inactive) | – |
| CCCn1c(SCC(=O)N2c3ccc(F)cc3CCC2C)nnc1-c1ccccn1 (stereo not given) | 7% (inactive) | – |
| NC(=O)c1cc(N2C(=O)C=CC2=O)ccc1Cl | 47% (inactive) | – |
| COc1cccc(C(=O)NC2CC3CCCC(C2)N3CC(=O)Nc2ccccc2)c1 (stereo not given) | 55% (active) | – |
| COc1ccccc1N(CC(=O)N(CC(C)C)CC(C)C)S(=O)(=O)c1cccs1 | -4.4% (inactive) | – |
| CCCSCCCNC(=O)c1cc2c(s1)CS(=O)(=O)C2 | 2% (inactive) | – |
| c1ccc2c(c1)nc(NCCN1CCOCC1)c1nncn12 | 6.6% (inactive) | – |
| Cc1ccc(NC(=O)Cn2sc3nc(C)cc(C)c3c2=O)c(Cl)c1 | 70.3% (active) | – |
| O=C(NCCCN1CCOCC1)c1sc2cc([N+](=O)[O-])ccc2c1Cl | 67.7% (active) | – |
| COc1cccc(CC(Cc2nc3ccccc3[nH]2)c2nc3ccccc3[nH]2)c1 (stereo not given) | 4.4% (inactive) | – |
| N#CC1=C(N)Nc2ncnn2C1c1ccc([N+](=O)[O-])cc1 (stereo not given) | -11.4% (inactive) | – |
| CC(/C=N/NC(=O)c1cc(-c2ccc(Cl)cc2)nc2ccccc12)=C\c1ccco1 | 37.8% (inactive) | – |
| C[C@H]1[C@H](C)CC[C@]2(C(=O)O)CC[C@]3(C)C(=CC[C@@H]4[C@@]5(C)C[C@@H](O)[C@H](O)C(C)(C)[C@@H]5CC[C@]43C)[C@H]12 | 45.4% (inactive) | – |
| COc1ccccc1-c1cc(C(=O)Nc2cc(C)n(Cc3ccc(Cl)cc3)n2)no1 | 7.9% (inactive) | – |

| SMILES | inhibition | inhibition [1] [%] |
| --- | --- | --- |
| CCCN1C2=NCCN2c2ccccc21 | 2.5% (inactive) | – |
| COc1cc2c(cc1NC(=S)NC(=O)/C=C/c1ccco1)oc1ccccc12 | 53.2% (active) | – |
| Cc1ccc(NC(=O)Cn2c(C)cc(C)c(C#N)c2=O)c(Cl)c1 | 2.7% (inactive) | – |
| Cc1ccc2oc(-c3ccc(NC(=O)c4ccc5c(c4)OCO5)cc3)nc2c1 | 6.7% (inactive) | – |
| Cc1ccc(N=C2NC(=O)/C(=C/C=C/c3ccco3)S2)cc1 | 36.2% (inactive) | – |
| O=C(Nc1cccc(S(=O)(=O)N2CCCCC2)c1)c1c2c(nc3ccccc13)CCN(Cc1ccccc1)C2 | 40.8% (inactive) | – |
| N#C/C(C(N)=O)=c1/ccc2c(c1)N1C3=C(CCCC3)CC3CCCCC31N=2 (stereo not given) | -26.9% (inactive) | – |
| COc1cc(OC)c(C2CC(=O)N3CN(c4ccc(C)cc4)CSC3=C2C#N)cc1OC (stereo not given) | 65.7% (inactive) | 14.9 |
| CC1=C(C(=O)O)N2C(=O)C(NC(=O)c3ccn(C)n3)C2SC1 (stereo not given) | -8.1% (inactive) | – |
| COC(c1ccccc1)c1nnc(CCC(=O)NCc2cccc(-n3cccn3)c2)o1 (stereo not given) | 10.4% (inactive) | – |
| O=S(=O)(NCc1ccccc1)NCc1ccccc1 | 0.7% (inactive) | – |
| Cc1sc(NC(=O)CN(Cc2ccc(F)cc2)C(=O)C(C)C)c(C(N)=O)c1C | -9.6% (inactive) | – |
| COc1ccc(Nc2nc3[nH]c(=O)cc(O)c3s2)cc1 | 87.5% (inactive) | 17.2 |
| COc1ccc(N(CC(=O)NCc2ccco2)S(C)(=O)=O)cc1 | 2.6% (inactive) | – |
| CC(/C=N/NC(=O)c1cc(-c2ccccc2)nc2ccccc12)=C\c1ccco1 | 52.6% (active) | – |
| CCOc1ccc(NC(=S)Nc2cccc3cnccc23)cc1 | 27% (inactive) | – |
| Oc1ccc(Br)cc1CNc1cnc2ccccc2c1 | 13.6% (inactive) | – |
| CCc1cc2c(=O)c(-c3nc4ccccc4[nH]3)coc2c(CN2CCCCC2)c1O | 9.7% (inactive) | – |
| Cc1ccc(C(=O)N(CC(=O)NC2CCCC2)c2ccc3c(c2)OCCO3)s1 | -11% (inactive) | – |
| O=C(NC1CCC(O)CC1)c1cc(-c2ccco2)nc2ccccc12 (stereo not given) | 51.2% (active) | 50.3 |
| COc1ccccc1/C=c1\sc2nc(-c3ccco3)nn2c1=O | 35.1% (inactive) | – |
| CN(C)c1ccc(O)c2c1CC1CC3[C@@H](N(C)C)C(=O)C(C(N)=O)=C(O)[C@]3(O)C(=O)C1=C2O (stereo not given in full) | 22.3% (inactive) | – |
| O=[N+]([O-])c1cccc(CSc2nnc3ccccn23)c1 | 13.5% (inactive) | – |
| Nc1c(C(=O)NCC2CCCO2)sc2nc3c(c(-c4ccco4)c12)CC/C3=C\c1ccco1 (stereo not given) | 86.1% (active) | – |
| CCOc1cc(C(c2c(C)[nH][nH]c2=O)c2c(C)[nH][nH]c2=O)cc(Br)c1OC | 5.6% (inactive) | – |
| O=C(c1cccs1)N1CCN=C1SCc1cccnc1 | -1.3% (inactive) | – |
| COc1cccc(C2CC(=O)N3CN(c4ccccc4F)CSC3=C2C#N)c1 (stereo not given) | 75.5% (inactive) | 31 |
